The test system of the first experiment is EPHB1. The following applies: concentration: 1 μM, replicates: in singlicate; n = 1.
In the case of `CC(=O)Nc1nc2cnc(Nc3cc(NC(=O)c4cccc(C5(C#N)CC5)c4Cl)ccc3C)nc2s1`, the “%Inh” value is on record as 10%.
On the same count and under the same terms, the value for `c1ccc(-c2cnc3nccnn23)cc1` [AH20685] was 0%; that for `CCn1c(-c2nonc2N)nc2c(C#CC(C)(C)O)nc(OC[C@H](N)c3ccccc3)cc21` [GSK943949] was 8%.
The same measure, in the same setting: the value for `Cl.Cl.NCC(C(=O)Nc1cc(Br)c(-c2ccnc3[nH]ccc23)s1)c1ccccc1` (centres unmarked) [GSK1269851] was 0%; that for `COc1cccc(C2=C(Nc3ccc(Cl)c(C(=O)O)c3)C(=O)NC2=O)c1` [SB-390769] was 0%.
Turning to `Cc1cccc(Nc2nc(N[C@H]3CCNC3)ncc2C(N)=O)c1.Cl` [GSK2197149], the “%Inh” value is recorded as 27%.

The next experiment relates to EPHB2. The following applies: concentration: 1 μM, replicates: in singlicate; n = 1.
`Cc1ccc(C(=O)Nc2ccc(Nc3ccnc4cc(-c5nccs5)ccc34)cc2O)cc1.Cl` [GW494702]: the “%Inh” value was determined as 21%.
As for `CC(C)c1nc(-c2cccc(NS(=O)(=O)c3c(F)cccc3F)c2F)c(-c2ccnc(Nc3ccc(N4CCOCC4)nc3)n2)s1` [GSK2008607], the “%Inh” value turned out to be 0%.
For `Cl.c1ccc(-c2ccc3c(Nc4ccc5[nH]ccc5c4)ccnc3c2)nc1` [GW440138], the “%Inh” value is recorded as 0%.
For `Nc1ncc(-c2cccnc2)c2scc(-c3ccc4c(c3)CCN4C(=O)Cc3ccccc3)c12` [GSK683281], the “%Inh” value is 9%.
On to `COc1cc(Nc2nccc(-c3c(-c4cccc(NC(=O)c5c(F)cccc5F)c4)nn4ccccc34)n2)cc(OC)c1OC` [GSK323521], for which the “%Inh” value is on record as 9%.
As to `CCc1ccc(-c2ccc3c(c2)-c2c(cnn2C)S(=O)(=O)N3C)cc1`, the “%Inh” value is reported as 0%.
Same read-out and setting: with `COC(=O)Nc1nc2cc(Oc3ccc(NC(=O)Nc4cc(C(F)(F)F)ccc4F)cn3)ccc2[nH]1.Cl.Cl` [GW681170] the figure was 78%.
Still for that read-out and setting: the value for `Cc1occc1-c1ncc(OC[C@@H](N)Cc2c[nH]c3ccccc23)cc1-c1ccc2[nH]nc(C)c2c1.O=C(O)C(F)(F)F` [GSK682037] was 0%.
The same measure, in the same setting: with `O=C(Nc1cccc(Oc2ccc3nc(NC(=O)C4CC4)cn3n2)c1)c1ccccc1C(F)(F)F` the figure was 19%.
Take `CSc1cccc2c(-c3ccncn3)c(-c3ccc(F)cc3)nn12` [GW514786]: the “%Inh” value is given as 0%.
The same measure, in the same setting: with `COc1cc(Nc2ncc3c(C)nc(-c4cc5ccccc5[nH]4)n3n2)cc(OC)c1OC` [GW869516] the figure was 36%; with `O=C(Nc1cccc(-c2nn3ccccc3c2-c2ccnc(Nc3cccc(C(F)(F)F)c3)n2)c1)c1c(F)cccc1F` [GSK292658], 0%; with `CNC(=O)c1ccccc1Nc1nc(Nc2ccc(N3CCOCC3)cc2)ncc1Cl.Cl` [GSK1576028], 23%.
Regarding `Cl.c1ccc(-c2ccc3c(Nc4ccc5[nH]ncc5c4)ccnc3c2)nc1` [GW440137], the “%Inh” value is 0%.
On to `Cl.Cl.NCC(NC(=O)c1cc(-c2ccccc2)c(-c2ccnc3[nH]ccc23)s1)c1ccccc1` (centres unmarked) [GSK1321561], for which the “%Inh” value is 0%.
For the compound `COc1cc2c(cc1OCCN1CCNCC1)ncc1c3ccc(C#N)cc3[nH]c21`, the “%Inh” value came to 2%.
With `CCn1c(-c2nonc2N)nc2c(C#CC(C)(C)O)ncc(OCCCCN)c21.O=C(O)C(F)(F)F.O=C(O)C(F)(F)F` [GSK507274], the “%Inh” value was 0%.
The same measure, in the same setting: the value for `COc1cc(Nc2nccc(-c3c(-c4cccc(NC(=O)c5c(F)cccc5F)c4)nn4ncccc34)n2)cc(OC)c1OC` [GSK327238] was 93%; that for `COc1cc(Nc2nccc(N3CCC(NC(=O)Nc4cccc(C(C)=O)c4)C3)n2)cc(OC)c1OC` (centres unmarked) [GSK1379753] was 0%; that for `CN(C)S(=O)(=O)c1cc(-c2ccc3nccc(-c4cccc(S(N)(=O)=O)c4)c3c2)cnc1N` [GSK1669921] was 0%.
For `COCCOCCOc1cc2ncc3c4ccc(C#N)cc4[nH]c3c2cc1OC`, the “%Inh” value came out at 23%.
Take `Nc1n[nH]c2cnc(-c3ccccc3)cc12` [SB-642124]: the “%Inh” value worked out at 40%.
Same read-out and setting: the value for `CN1CCN(CCCNc2nccc(-c3c(-c4ccc(F)cc4)nn4cc(C(F)(F)F)ccc34)n2)CC1` [GW621581] was 0%; that for `Nc1ncnc2c1nc(-c1ccccc1)n2-c1ccccc1` [SKF-97293] was 0%.
Still for that read-out and setting: the value for `Cl.NC(=O)c1cccc(Nc2nccc(Nc3ccc(Oc4c(Cl)cccc4Cl)c(Cl)c3)n2)c1` [GW659009] was 0%.
For the compound `Cc1ccc(F)c(C(=O)Nc2cccc(-c3nn4ccccc4c3-c3ccnc(Nc4cccc(F)c4)n3)c2)c1F` [GSK361061], the “%Inh” value amounted to 0%.

Values taken from PMC5540273 (PLoS ONE, 2017).
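Further: KINOMEscan kinase panel screen.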
